# Assay results reported in PubChem BioAssay AID1117319 (Southern Research Institute, 2015).
# Values joined by “and” are separate entries in the source; they are usually repeats but may differ in a detail not shown here. Equal values may be shown once. Screen size: about 260,000 compounds; about 1,500 (0.58%) were called active. About 5% were inconclusive and are not listed.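 How the source made its calls: active means inhibition above a set limit at one or more doses, reproduced on every date tested; inconclusive means results disagree between test dates, or hit never tested in dose response; inactive means the rest.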 These entries were drawn from the full list. Potency and affinity values are given separately.
# Target: Virion infectivity factor (Human immunodeficiency virus type 1 group M subtype B (isolate BH10)) + Virion infectivity factor (Human immunodeficiency virus type 1 group M subtype B (isolate BRU/LAI)) + Virion infectivity factor (Human immunodeficiency virus type 1 group M subtype B (isolate PCV12)) + Virion infectivity factor (Human immunodeficiency virus type 1 group M subtype B (isolate HXB2)) + DNA dC->dU-editing enzyme APOBEC-3G (Homo sapiens) (UniProt P69720+P69721+P69722+P69723+Q9HC16)
# Assay: HIV-1 Vif–A3G interaction blockers – biochemical, TR-FRET, GST-Vif 1-94, biotin-A3G peptide, dose response retest, primary screen (AID 1117319);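 further: Vif residues 1-94 fused to GST binding biotinylated APOBEC3G peptide 110-148; 0% = full assay without inhibitor and 100% = GST in place of GST-Vif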
# Conditions: TR-FRET GST-Vif / biotin-A3G peptide binding; stronger effect = higher value
row,Structure (SMILES),inhibition
1,CSCCC(NC(=O)c1ccccc1)C(=O)N/N=C(\C)c1ccccc1 (configuration not stated),-5.06% (inactive)
2,Cc1ccc(Nc2ccc(C(=O)O)cc2N)cc1,15% (inactive)
3,Cc1ccc(NS(=O)(=O)c2cc(N)ccc2Cl)c(C)c1,28.9% (inactive)
4,Nc1cccc(Nc2ccccc2)c1,1.33% (inactive)
5,Nc1cc(C(=O)O)ccc1Nc1ccccc1,13% (inactive)
6,Cc1ccc(-n2cc(-c3ccccc3)c3c(NN4CCOCC4)ncnc32)cc1,21% (inactive)
7,COc1cc2nc(N(CCN(C)C)C(=O)c3ccc4ccccc4c3)sc2cc1OC,-3.84% (inactive)
8,O=C1COc2ccc(C(=O)COC(=O)Cc3ccc(F)cc3)cc2N1,-9.09% (inactive)
9,Nc1c(C(=O)OCC(=O)Nc2ccc(Cl)cc2[N+](=O)[O-])[nH]c(=O)[nH]c1=O,-3.88% (inactive)
10,CCc1cc2cc(C)ccc2nc1SCC(=O)N1CCN(C(=O)c2ccco2)CC1,3.37% (inactive)
11,CCc1cc2cccc(C)c2nc1SCC(=O)N1CCN(C(=O)c2ccco2)CC1,5.89% (inactive) and -1.51% (inactive)
12,Cc1cccc(N2CCN(C(=O)c3ccccc3NC(=O)C3=CSCCO3)CC2C)c1 (configuration not stated),0.87% (inactive)
13,Cc1cc(=O)[nH]c2c3ccccc3nn12,-4.45% (inactive)
14,CCOc1ccc(C2C(C(=O)OC)=C(C)N=C3SCCC(=O)N32)cc1OCC (configuration not stated),-1.89% (inactive)
15,CC(C)C(NCc1c(Cl)cccc1Cl)C(=O)O (configuration not stated),-1.01% (inactive)
16,c1ccc(COn2c(-c3ccccc3)nc3c2CCc2nonc2-3)cc1,-7.03% (inactive)
17,COn1c(-c2ccccc2)nc2c1CCc1c-2no[n+]1[O-],3.61% (inactive)
18,Cc1c(C(=O)O)oc2c1C(=O)CC(C)(C)C2,-2.53% (inactive)
19,CC1CC(C)CN(CC(C)(C)NS(=O)(=O)c2ccccc2)C1 (configuration not stated),17.8% (inactive)
20,O=C1C2C3C=CC(CC3)C2C(=O)N1c1ccc(Cl)cc1 (configuration not stated),1.42% (inactive)
21,CCN(CC)C(=O)[C@H]1C[C@H](CC(=O)NC(C)(C)C)C(=O)N2CCc3c([nH]c4cc(CCC(=O)N(C)C)ccc34)[C@]12C,-0.23% (inactive)
22,Cc1c(NS(=O)(=O)c2ccc(Cl)c(C(=O)OC(C)C(=O)NCc3ccco3)c2)c(=O)n(-c2ccccc2)n1C (configuration not stated),5.59% (inactive)
23,O=C(COC(=O)Cc1ccc(Cl)c(Cl)c1)NCc1ccco1,7.25% (inactive)

row,Structure (SMILES),inhibition
1,COC(=O)CNC(=O)C(C)(C)Oc1ccc(Cl)cc1,-6.52% (inactive)
2,COc1ccccc1OCC(=O)NCc1ccco1,8.05% (inactive)
3,O=C(COC(=O)Cc1ccc(F)cc1)NCc1ccco1,-14.6% (inactive)
4,CC(C)(Oc1ccc(Cl)cc1)C(=O)NCC(c1ccco1)N1CCCCC1 (configuration not stated),1.39% (inactive)
5,COc1cccc(OC)c1C(=O)OCC(=O)NCc1ccco1,5.04% (inactive)
6,CNC(=S)N1CCN(c2ccc(Cl)c(Cl)c2)CC1,1.98% (inactive)
7,O=C1CSC(c2ccc(Cl)c(Cl)c2)N1c1nccs1 (configuration not stated),2.94% (inactive)
8,CN(C)C(=O)c1ccc(NC(=O)CSc2nnc(-c3ccc4c(c3)OCO4)o2)cc1,1.62% (inactive)
9,C/C(=N\Nc1ccc(F)cc1)c1ccc(N2CCOCC2)c(F)c1,6.07% (inactive)
10,CC(=O)c1ccc(NC(=O)c2cnsn2)cc1,4.53% (inactive)
11,CCN(CC)C(=O)[C@H]1C[C@H](CC(=O)NCCc2ccccn2)C(=O)N2CCc3c([nH]c4cc(CCC(=O)N(C)C)ccc34)[C@]12C,17.5% (inactive)
12,CCNC(=S)N/N=C/c1c(C)nn(-c2cccc(Cl)c2)c1Cl,5.39% (inactive)
13,CC(=O)C1=C(C)OC(N)=C(C#N)C1c1cc2cccc(C)c2nc1Cl (configuration not stated),-1.1% (inactive)
14,CC(=O)C1=C(C)OC(N)=C(C#N)C1c1cc2cc(C)c(C)cc2nc1Cl (configuration not stated),9.71% (inactive)
15,COc1ccc2nc(NC(=O)C3CCN(C(=O)c4ccc(F)cc4)CC3)sc2c1,-12.6% (inactive)
16,CCc1oc(C(=O)OC)cc1CSC(=N)N,-0.44% (inactive)
17,Cc1cc2ccccn2c1C(=O)c1nc(NCc2ccccc2)ncc1Cl,-3.29% (inactive)
18,COc1cccc(C(=O)OCC(=O)Nc2ccc3c(c2)OCCO3)c1,-5.71% (inactive)
19,CSc1ncccc1C(=O)OCC(=O)NC(=O)NCCC(C)C,-2.12% (inactive)
20,O=C(NCC(c1cccs1)N1CCOCC1)c1ccc(Br)o1 (configuration not stated),22.6% (inactive)
21,CC(=O)Nc1ccc(S(=O)(=O)Nc2nccs2)cc1,-1.8% (inactive)
22,COc1ccc(-c2nnc(Nc3ccc(S(=O)(=O)Nc4nccs4)cc3)c3ccccc23)cc1,12.6% (inactive)
23,COC(=O)[C@H](C)NC(=O)Nc1ccccc1C(F)(F)F,8.61% (inactive)

row,Structure (SMILES),inhibition
1,CNC(=O)C12CCC(C)(c3nc4cc(C)c(C)cc4nc31)C2(C)C (configuration not stated),2.01% (inactive)
2,CCOC(=O)C1CCN(Cc2cnc(Oc3ccc(N)cc3)s2)CC1,3.48% (inactive)
3,CCOC(=O)C1CCN(Cc2cnc(Oc3ccc(C(C)(C)C)cc3)s2)CC1,28.3% (inactive)
4,Cc1cc(CNC(=O)CCc2nnc(CCCCc3ccccc3)o2)nn1C,-5.35% (inactive)
5,CN(C)c1ccc(C(=O)c2ccc(O)cc2O)cc1,-0.42% (inactive)
6,Cc1ccc(-c2cc(Cc3ccc(N(C)C)cc3)c(=O)[nH]n2)cc1,-0.03% (inactive)
7,O=C(Nc1ccc(Cl)cc1)C(c1ccccc1)N(CCO)CCO (configuration not stated),-1.42% (inactive)
8,COC(=O)c1ccc(CSc2nnc(-c3ccccc3)n2C)o1,2.37% (inactive)
9,O=C(O)c1ccc(S(=O)(=O)c2ccccc2C(=O)O)c([N+](=O)[O-])c1,-4.06% (inactive)
10,O=C(O)c1ccc(C(=O)c2cc([N+](=O)[O-])cc([N+](=O)[O-])c2)cc1,-9.99% (inactive)
11,Cc1cc(C(=O)Nc2ccccc2Cc2ccccc2)no1,-1.05% (inactive)
12,Cc1sc(NC(=O)c2cccs2)c(C(=O)OC(C)C)c1C,2.47% (inactive)
13,CCOC(=O)c1c(NC(=O)c2cccs2)sc(C)c1CC,-1.19% (inactive)
14,O=C(O)/C(=C/c1ccc(Cl)c([N+](=O)[O-])c1)c1ccc(S(=O)(=O)N2CCCCC2)s1,19.6% (inactive)
15,COc1c(C)cc(C(=O)C2CCCN(C(=O)c3cc(C)nc(C)n3)C2)cc1C (configuration not stated),-12.6% (inactive)
16,CCc1cccc(NC(=O)CN(C)S(=O)(=O)c2cccc3cccnc23)c1,5.83% (inactive)
17,COc1cc(O)c(CCO)c2c1C(=O)C[C@@H](C)O2,1.87% (inactive)
18,COc1c(O)cc2c(c1O)C(=O)CC(c1ccccc1)O2 (configuration not stated),2.35% (inactive)
19,O=C(NCc1cccnc1)c1ccc(CS(=O)(=O)Cc2ccc(Cl)cc2)o1,21.4% (inactive)
20,CCc1cccc(NC(=O)C2CCN(S(=O)(=O)c3c(C)noc3C)CC2)c1,-1.11% (inactive)
21,Cc1noc(C)c1S(=O)(=O)N1CCC(C(=O)NC2CCN(Cc3ccccc3)CC2)CC1,28.3% (inactive)
22,CCCCn1c(SCC(=O)c2ccc(OCC)cc2)nc2cc(S(N)(=O)=O)ccc21,3.73% (inactive)
23,COc1ccc(NC(=O)CCCCCN2C(=O)CCC2=O)cc1Cl,-2.09% (inactive)

row,Structure (SMILES),inhibition
1,CN1CC(=O)N(CC(=O)Nc2ccc(Cl)c(C(F)(F)F)c2)C1=O,-5.66% (inactive)
2,O[C@H]1C[C@H](c2ccccc2)N(CC2CCCCC2)C[C@@H]1n1cc(C2CC2)nn1,-3.24% (inactive)
3,Cc1ccccc1N(C(=O)Cn1nnc2ccccc21)C(C(=O)NCc1ccco1)c1ccncc1 (configuration not stated),-7.73% (inactive) and -2.99% (inactive)
4,Cc1ccc(C)c(N(C(=O)Cn2nnc3ccccc32)C(C(=O)NCc2ccco2)c2ccncc2)c1 (configuration not stated),-2.7% (inactive)
5,CC(C)Oc1ccc(N2CC(C(=O)Nc3ccccc3C(=O)NC3CC3)CC2=O)cc1 (configuration not stated),-13% (inactive)
6,Cc1ccc2[nH]c(=O)c(C3=NN(C(=O)CCC(=O)O)C(c4cccs4)C3)c(-c3ccccc3)c2c1 (configuration not stated),2.41% (inactive)
7,COC(=O)C(CC(=O)c1ccc(Cl)cc1)c1ccc(C(C)C)cc1 (configuration not stated),10.5% (inactive)
8,O=C(CCCl)N(Cc1nc2ccccc2c(=O)[nH]1)Cc1cccs1,-7.06% (inactive)
9,CC(C)NC(=O)N(Cc1ccccc1)Cc1cccs1,-1.49% (inactive)
10,CN(CC(=O)Nc1cccc(F)c1)C(=O)c1ccccc1OCCOc1ccccc1,2.96% (inactive)
11,O=C(NNC(=O)c1cc2ccccc2o1)c1ccc(F)cc1,-2.65% (inactive)
12,C=CCNC(=O)c1ccc(-c2ccc([N+](=O)[O-])cc2)o1,16.1% (inactive)
13,O=C(NNC(=O)c1ccccc1C(=O)O)c1cc2ccccc2o1,19% (inactive)
14,CC(=O)Nc1ccc(NC(=O)c2ccc(-c3ccc([N+](=O)[O-])cc3)o2)cc1,-7.43% (inactive)
15,CC1CCN(c2ccccc2NC(=S)NC(=O)C(C)(C)C)CC1,-4.59% (inactive)
16,COc1ccc2c(CC(=O)NNC(=O)c3cccs3)coc2c1,5.01% (inactive)
17,CCCC(C(=O)NC(C)(C)C)N(Cc1ccccc1)C(=O)c1snc(C(N)=O)c1N (configuration not stated),3.36% (inactive)
18,Cc1nn(Cc2ccc(Cl)cc2Cl)c(C)c1NC(=O)c1nn(C)cc1Cl,-2.6% (inactive)
19,O=C(CCc1ccccc1)Nc1ccc(NS(=O)(=O)c2ccccc2)cc1,0.68% (inactive)
20,Cc1c[n+]([O-])cc(C)c1[N+](=O)[O-],-3.91% (inactive)
21,O=C(CCN1CCN(CCO)CC1)Nc1ccc(OCc2ccccc2)cc1,-0.21% (inactive)
22,CC1(C)CC(=O)C2=C(C1)NCN(Cc1ccccc1)C2,0.39% (inactive)
23,c1cc2c(cc1CN1CCOCC1)OCO2,11.3% (inactive)
